Laboratory results taken from PubChem BioAssay (NCATS).
“And” between values parts separate entries of the source, which are not always exact repeats. Identical values can stand only once. Results filed as inconclusive are left out. Entries that show only a call come without a potency. Unmarked numbers belong to inactive results. The source made the active and inactive calls. The call rests on the fitted dose curve; in most records, active means well fitted curve in the direction sought with a large enough effect; inconclusive means small, poorly fitted or top-dose-only effect, or another doubt; inactive means no such curve, though single readings can be large; an effect the other way counts as inactive or inconclusive.

Tests used:
[1] = target: Cytochrome P450 3A7 (Homo sapiens) (UniProt P24462); test: Cytochrome P450 family 3 subfamily A member 7 (CYP3A7) small molecule antagonists: luciferase biochemical qHTS assay (AID 1963596); further: nearly all actives have a fitted effect of over 40% in size
Procedure, shortened: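 Enzyme-substrate mix + cpd (DMSO), 10 min RT; + NADPH regen system, 1 h RT; + luciferin detection reagent, 20 min RT; luminescence read. Proluciferin substrate, P450-Glo format, 1536-well qHTS.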

[2] = Viability qHTS for spleen associated tyrosine kinase inhibitor (SYKi) naive MV4-11 cells (AID 1963823); further: nearly all actives have a fitted effect of over 40% in size
Procedure, shortened: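 CellTiter-Glo luminescence, 10 min room-temperature incubation, gave viability. Cells: naive MV4-11 (500/well), treated 72 hr at 37 C, 5% CO2.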

[3] = Cellular viability qHTS for adrenocortical cancer (ACC) cell line SW-13 (AID 1963989); conditions: SW-13 ACC cells viability, CellTiter-Glo, 48 h; activity (max response): active compounds read low; further: nearly all actives have a fitted effect of over 65% in size;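 on activity (max response): cells grown in serum-free medium with ITS supplement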
Procedure, shortened: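 48 h treatment, SW-13 in ITS/DMEM serum-free; doses up to 46 uM; readout CellTiter-Glo luminescence; curve fit four-parameter logistic.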

[4] = Cellular viability qHTS for adrenocortical cancer (ACC) cell line NCI-H295R (AID 1963990); further: nearly all actives have a fitted effect of over 60% in size
Procedure, shortened: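 Compound titrations (up to 46 uM final) are applied to NCI-H295R cultures for 48 h at 37C. Viable cell number is estimated by CellTiter-Glo signal, normalised to DMSO and doxorubicin controls.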

[5] = Viability qHTS for spleen associated tyrosine kinase inhibitor (SYKi) drug resistant MV4-11 cells (AID 1963824); further: nearly all actives have a fitted effect of over 35% in size
Procedure, shortened: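 CellTiter-Glo luminescence, read 10 min after reagent addition, reports viability after a 72 hr compound exposure. Cells are an MV4-11 line made resistant to SYK inhibition, seeded at 500 per well onto compound-containing plates.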
Potency means the concentration at half of the fitted maximal effect.

Cytochrome P450 3A7 (Homo sapiens), sequence (P24462 whole entry, looked up): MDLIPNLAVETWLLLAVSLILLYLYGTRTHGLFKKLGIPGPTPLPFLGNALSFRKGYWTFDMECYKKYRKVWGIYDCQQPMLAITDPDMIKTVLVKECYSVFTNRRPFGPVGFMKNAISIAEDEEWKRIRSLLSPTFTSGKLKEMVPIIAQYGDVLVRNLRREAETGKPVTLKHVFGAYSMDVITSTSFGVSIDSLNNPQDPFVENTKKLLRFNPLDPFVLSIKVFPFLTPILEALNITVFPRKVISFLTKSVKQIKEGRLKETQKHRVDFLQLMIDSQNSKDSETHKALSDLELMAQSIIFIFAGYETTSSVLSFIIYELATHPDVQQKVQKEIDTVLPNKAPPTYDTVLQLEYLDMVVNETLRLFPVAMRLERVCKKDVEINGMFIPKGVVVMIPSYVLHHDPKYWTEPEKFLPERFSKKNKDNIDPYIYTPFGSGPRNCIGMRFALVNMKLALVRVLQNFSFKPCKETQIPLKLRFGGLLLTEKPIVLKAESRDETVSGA

Row | SMILES | Potency [1] | Potency [2] | activity (max response) [3] | Potency [4] | Potency [5] | Potency [3]
1 | COc1cc(C(=O)N2CCOCC2)cc(OC)c1OC | inactive | inactive | 1.89% | inactive |  | 
2 | COc1ccc(C(=O)NCc2cc(C(C)C)no2)cc1OC1CCN(C)CC1 | inactive |  |  |  | inactive | 
3 | COc1cc(NS(=O)(=O)c2ccc(N)cc2)ncn1 | inactive | inactive |  | inactive |  | 
4 | CCOc1cc(C(=O)N2CCC(N3CCN(C)CC3)CC2)ccc1Nc1ncc2c(n1)N(C1CCCC1)c1ccccc1C(=O)N2C | inactive | 651 nM (active) and 1.05 µM (active) |  | 17.8 µM (active) |  | 28.2 µM (active)
5 | CN(C(=O)C(Cl)Cl)c1ccc(OC(=O)c2ccco2)cc1 | inactive | inactive | -5.24% | inactive |  | 
6 | NS(=O)(=O)c1cc(C(=O)O)cc(N2CCCC2)c1Oc1ccccc1 | inactive | inactive | -0.899% | inactive |  | 
7 | Cc1cccc(C)c1NC(=O)c1cc(S(N)(=O)=O)c(Cl)cc1O | inactive | inactive | 10.1% | inactive |  | 
8 | NC(N)=NC(N)=NCCc1ccccc1 | inactive | 11.8 µM (active) | -8.99% | inactive |  | 
9 | CN1CC(=O)NC1=N | inactive | inactive | 5.44% | inactive |  | 
11 | O=C(O)CP(=O)(O)O | inactive | inactive | 1.41% | inactive |  | 
12 | CCC(=O)N1CCOc2c(cc(-c3ccc(OC)c(OC)c3)cc2OC[C@H]2CCCN(C)C2)C1 | inactive |  |  |  | 7.31 µM (active) | 
13 | Nc1nc(O)c(C2=C3C(=Nc4ccccc43)C(=O)NCC2)[nH]1 | inactive |  |  |  | 1.16 µM (active) | 
14 | CC[N+](CC)(CC)CCOC(=O)C(C1CCCC1)C1CCCC1 | inactive | 18.8 µM (active) |  | inactive |  | 
15 | NC/C=C/C(=O)O | inactive | inactive | 8.43% | inactive |  | 
16 | CCc1cc(Cl)c(OC)c(C(=O)NC[C@@H]2CCCN2CC)c1O | inactive | inactive | -13.7% | inactive |  | 

Row | SMILES | Potency [1] | Potency [2] | activity (max response) [3] | Potency [4] | Potency [5] | Potency [3]
17 | CCN1CCC[C@@H]1CNC(=O)c1ccc2c(c1)NC(=O)c1cccc(C)c1S2 | 20 µM (active) |  |  |  | 20.6 µM (active) | 
18 | O=C(O)CCCCC1CCSS1 (configuration not stated) | inactive | inactive |  | inactive |  | 
19 | CCCCCC(N)=O | inactive | inactive | 5.46% | inactive |  | 
20 | O=C(OCc1ccccc1)c1ccccc1 | inactive | inactive | -7.64% | inactive |  | 
21 | Nc1ncnc2c1C(=O)N(c1ccc(C3CCC(CC(=O)O)CC3)cc1)CCO2 (configuration not stated) | inactive | inactive | 10.6% | inactive |  | 
22 | CC(C)(C)NC[C@H](O)COc1cccc2c1CCCC2=O | inactive | 11.9 µM (active) | -13.3% | inactive |  | 
23 | CN1C(=O)CC(c2ccccc2)C1=O (configuration not stated) | inactive | inactive | 5.01% | inactive |  | 
24 | Cc1c(NC(=O)c2cccnc2)c(=O)n(-c2ccccc2)n1C | inactive | inactive |  | inactive |  | 
25 | Cn1c(=O)n(-c2ccc(C(C)(C)C#N)cc2)c2c3cc(C#Cc4cccnc4)ccc3ncc21 | inactive |  |  |  | 0.0447 µM (active) | 
26 | CCC(C(=O)O)c1ccc(N2Cc3ccccc3C2=O)cc1 (configuration not stated) | inactive | inactive | 5.42% | inactive |  | 
27 | CN1C(=O)CC[C@H]1c1cccnc1 | inactive | inactive | 2.26% | inactive |  | 
28 | O=C(O)c1ccc[n+]([O-])c1 | inactive | inactive |  | inactive |  | 
29 | CCN1CCN(Cc2ccc(NC(=O)Nc3ccc(Oc4cc(NC)ncn4)cc3)cc2C(F)(F)F)CC1 | inactive | inactive |  | 10 µM (active) |  | 3.98 µM (active)
30 | CCN1CCC[C@H]1CNC(=O)c1cc(S(N)(=O)=O)ccc1OC | inactive | inactive | 6.63% | inactive |  | 
31 | COc1cc(N2CCOCC2)ccc1NC(=O)c1csc(-c2cccnc2)n1 | inactive |  |  |  | 0.259 µM (active) | 
